# Read-outs that look alike come from different tables or passages of the source.
# Key:
# PLK4 = details: read-out: apparent Kd, n = 1
# PRKAA2 = details: read-out: apparent Kd, n = 1
substance,measurement,setting,value
Lestaurtinib,potency estimated from few doses,"PLK4; compound concentrations:100 nM and 1000 nM (sheet 'Lestaurtinib' of Supplementary Table 1),run:Lestaurtinib_02768_R1,Plate:MR028",0.0516 µM
same,potency estimated from few doses,"PLK4; compound concentrations:100 nM and 1000 nM (sheet 'Lestaurtinib' of Supplementary Table 1),run:Lestaurtinib_02768_R2,Plate:MR028",0.0616 µM
same,potency estimated from few doses,"PLK4; compound concentrations:100 nM and 1000 nM (sheet 'Lestaurtinib' of Supplementary Table 1),run:Lestaurtinib_02768_R3,Plate:MR028",0.0744 µM
same,potency estimated from few doses,"PLK4; compound concentrations:100 nM and 1000 nM (sheet 'Lestaurtinib' of Supplementary Table 1),run:Lestaurtinib_02795_R1,Plate:MR022",0.0553 µM
same,potency estimated from few doses,"PLK4; compound concentrations:100 nM and 1000 nM (sheet 'Lestaurtinib' of Supplementary Table 1),run:Lestaurtinib_02795_R2,Plate:MR022",0.0634 µM
same,potency estimated from few doses,"PLK4; compound concentrations:100 nM and 1000 nM (sheet 'Lestaurtinib' of Supplementary Table 1),run:Lestaurtinib_02802_R1,Plate:MR029",0.073 µM
same,potency estimated from few doses,"PLK4; compound concentrations:100 nM and 1000 nM (sheet 'Lestaurtinib' of Supplementary Table 1),run:Lestaurtinib_02802_R2,Plate:MR029",0.0834 µM
same,potency estimated from few doses,"PLK4; compound concentrations:100 nM and 1000 nM (sheet 'Lestaurtinib' of Supplementary Table 1),run:Lestaurtinib_02802_R3,Plate:MR029",0.0323 µM
same,potency estimated from few doses,"PLK4; compound concentrations:100 nM and 1000 nM (sheet 'Lestaurtinib' of Supplementary Table 1),run:Lestaurtinib_02896_R1,Plate:MR030",0.0783 µM
same,potency estimated from few doses,"PLK4; compound concentrations:100 nM and 1000 nM (sheet 'Lestaurtinib' of Supplementary Table 1),run:Lestaurtinib_02896_R3,Plate:MR030",0.0806 µM
same,potency estimated from few doses,"PLK4; compound concentrations:100 nM and 1000 nM (sheet 'Lestaurtinib' of Supplementary Table 1),run:Lestaurtinib_03172_R1,Plate:MR031",0.0673 µM
same,potency estimated from few doses,"PLK4; compound concentrations:100 nM and 1000 nM (sheet 'Lestaurtinib' of Supplementary Table 1),run:Lestaurtinib_03172_R3,Plate:MR031",0.0728 µM
same,potency estimated from few doses,"PLK4; compound concentrations:100 nM and 1000 nM (sheet 'Lestaurtinib' of Supplementary Table 1),run:Lestaurtinib_03252_R1,Plate:MR032",0.0648 µM
same,potency estimated from few doses,"PLK4; compound concentrations:100 nM and 1000 nM (sheet 'Lestaurtinib' of Supplementary Table 1),run:Lestaurtinib_03252_R2,Plate:MR032",0.0239 µM
same,potency estimated from few doses,"PLK4; compound concentrations:100 nM and 1000 nM (sheet 'Lestaurtinib' of Supplementary Table 1),run:Lestaurtinib_03260_R2,Plate:MR033",0.0637 µM
same,potency estimated from few doses,"PLK4; compound concentrations:100 nM and 1000 nM (sheet 'Lestaurtinib' of Supplementary Table 1),run:Lestaurtinib_03260_R3,Plate:MR033",0.0785 µM
same,potency estimated from few doses,"PRKAA2; compound concentrations:100 nM and 1000 nM (sheet 'Lestaurtinib' of Supplementary Table 1),run:Lestaurtinib_02339_R1,Plate:MR001",0.963 µM
same,potency estimated from few doses,"PRKAA2; compound concentrations:100 nM and 1000 nM (sheet 'Lestaurtinib' of Supplementary Table 1),run:Lestaurtinib_02339_R3,Plate:MR001",0.953 µM
same,potency estimated from few doses,"PRKAA2; compound concentrations:100 nM and 1000 nM (sheet 'Lestaurtinib' of Supplementary Table 1),run:Lestaurtinib_02364_R1,Plate:MR002",0.713 µM
same,potency estimated from few doses,"PRKAA2; compound concentrations:100 nM and 1000 nM (sheet 'Lestaurtinib' of Supplementary Table 1),run:Lestaurtinib_02364_R2,Plate:MR002",0.541 µM
same,potency estimated from few doses,"PRKAA2; compound concentrations:100 nM and 1000 nM (sheet 'Lestaurtinib' of Supplementary Table 1),run:Lestaurtinib_02364_R3,Plate:MR002",0.553 µM
same,potency estimated from few doses,"PRKAA2; compound concentrations:100 nM and 1000 nM (sheet 'Lestaurtinib' of Supplementary Table 1),run:Lestaurtinib_02367_R1,Plate:MR003",1.32 µM
same,potency estimated from few doses,"PRKAA2; compound concentrations:100 nM and 1000 nM (sheet 'Lestaurtinib' of Supplementary Table 1),run:Lestaurtinib_02367_R3,Plate:MR003",0.892 µM
same,potency estimated from few doses,"PRKAA2; compound concentrations:100 nM and 1000 nM (sheet 'Lestaurtinib' of Supplementary Table 1),run:Lestaurtinib_02381_R1,Plate:MR004",1.4 µM
same,potency estimated from few doses,"PRKAA2; compound concentrations:100 nM and 1000 nM (sheet 'Lestaurtinib' of Supplementary Table 1),run:Lestaurtinib_02381_R2,Plate:MR004",0.954 µM
same,potency estimated from few doses,"PRKAA2; compound concentrations:100 nM and 1000 nM (sheet 'Lestaurtinib' of Supplementary Table 1),run:Lestaurtinib_02381_R3,Plate:MR004",0.761 µM
same,potency estimated from few doses,"PRKAA2; compound concentrations:100 nM and 1000 nM (sheet 'Lestaurtinib' of Supplementary Table 1),run:Lestaurtinib_02407_R1,Plate:MR005",0.755 µM
same,potency estimated from few doses,"PRKAA2; compound concentrations:100 nM and 1000 nM (sheet 'Lestaurtinib' of Supplementary Table 1),run:Lestaurtinib_02407_R3,Plate:MR005",0.722 µM
same,potency estimated from few doses,"PRKAA2; compound concentrations:100 nM and 1000 nM (sheet 'Lestaurtinib' of Supplementary Table 1),run:Lestaurtinib_02422_R3,Plate:MR006",0.0748 µM
same,potency estimated from few doses,"PRKAA2; compound concentrations:100 nM and 1000 nM (sheet 'Lestaurtinib' of Supplementary Table 1),run:Lestaurtinib_02437_R2,Plate:MR007",0.616 µM
same,potency estimated from few doses,"PRKAA2; compound concentrations:100 nM and 1000 nM (sheet 'Lestaurtinib' of Supplementary Table 1),run:Lestaurtinib_02437_R3,Plate:MR007",0.0565 µM
same,potency estimated from few doses,"PRKAA2; compound concentrations:100 nM and 1000 nM (sheet 'Lestaurtinib' of Supplementary Table 1),run:Lestaurtinib_02438_R1,Plate:MR008",0.857 µM
same,potency estimated from few doses,"PRKAA2; compound concentrations:100 nM and 1000 nM (sheet 'Lestaurtinib' of Supplementary Table 1),run:Lestaurtinib_02443_R3,Plate:MR009",0.792 µM
same,potency estimated from few doses,"PRKAA2; compound concentrations:100 nM and 1000 nM (sheet 'Lestaurtinib' of Supplementary Table 1),run:Lestaurtinib_02473_R1,Plate:MR010",0.73 µM
same,potency estimated from few doses,"PRKAA2; compound concentrations:100 nM and 1000 nM (sheet 'Lestaurtinib' of Supplementary Table 1),run:Lestaurtinib_02473_R2,Plate:MR010",0.941 µM
same,potency estimated from few doses,"PRKAA2; compound concentrations:100 nM and 1000 nM (sheet 'Lestaurtinib' of Supplementary Table 1),run:Lestaurtinib_02473_R3,Plate:MR010",0.799 µM
same,potency estimated from few doses,"PRKAA2; compound concentrations:100 nM and 1000 nM (sheet 'Lestaurtinib' of Supplementary Table 1),run:Lestaurtinib_02482_R1,Plate:MR011",0.788 µM
same,potency estimated from few doses,"PRKAA2; compound concentrations:100 nM and 1000 nM (sheet 'Lestaurtinib' of Supplementary Table 1),run:Lestaurtinib_02482_R2,Plate:MR011",0.508 µM
same,potency estimated from few doses,"PRKAA2; compound concentrations:100 nM and 1000 nM (sheet 'Lestaurtinib' of Supplementary Table 1),run:Lestaurtinib_02482_R3,Plate:MR011",0.568 µM
same,potency estimated from few doses,"PRKAA2; compound concentrations:100 nM and 1000 nM (sheet 'Lestaurtinib' of Supplementary Table 1),run:Lestaurtinib_02487_R1,Plate:MR012",0.422 µM
same,potency estimated from few doses,"PRKAA2; compound concentrations:100 nM and 1000 nM (sheet 'Lestaurtinib' of Supplementary Table 1),run:Lestaurtinib_02487_R3,Plate:MR012",0.679 µM
same,potency estimated from few doses,"PRKAA2; compound concentrations:100 nM and 1000 nM (sheet 'Lestaurtinib' of Supplementary Table 1),run:Lestaurtinib_02496_R1,Plate:MR013",0.702 µM

# From PMC11062922 (Nature Chemical Biology, 2023)
